Several values for one entry are separate records, joined by “and”; a condition that tells them apart may be missing. Identical values can stand only once. Among all 1,900 compounds or so, about 15 (0.8%) were called active.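 The calls were made as follows: active = every replicate shows at least 50% inhibition; inconclusive = mean inhibition at least 50% but some replicate below; inactive = the rest.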 The list comes from a sample in which actives are over-represented; it also holds similar structures and randomly drawn compounds.
target: DNA repair protein RAD52 homolog (Homo sapiens) (UniProt P43351); experiment: RAD52 ssDNA annealing inhibitors, primary screen, biochemical, FRET, single point (AID 651660); conditions: Recombinant RAD52 ssDNA annealing, FRET fluorescence, 30 min; at 18.7 µM; active compounds read high;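 also: 0% = median of neutral control wells and 100% = median of positive control wells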
Sequence (P43351 whole entry, looked up): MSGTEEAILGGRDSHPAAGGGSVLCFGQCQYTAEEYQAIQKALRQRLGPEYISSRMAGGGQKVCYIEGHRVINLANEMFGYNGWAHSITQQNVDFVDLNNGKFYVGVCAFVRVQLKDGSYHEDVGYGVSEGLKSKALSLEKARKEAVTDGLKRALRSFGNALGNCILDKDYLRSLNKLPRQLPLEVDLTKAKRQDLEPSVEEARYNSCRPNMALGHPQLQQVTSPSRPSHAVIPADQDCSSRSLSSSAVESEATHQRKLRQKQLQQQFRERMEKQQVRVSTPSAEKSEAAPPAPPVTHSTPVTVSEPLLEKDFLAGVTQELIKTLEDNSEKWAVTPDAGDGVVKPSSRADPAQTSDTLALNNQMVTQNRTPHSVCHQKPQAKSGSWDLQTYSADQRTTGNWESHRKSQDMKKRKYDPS

Structure (SMILES)	inhibition
Cc1ccc2c(c1)c1c3n2CCCN(Cc2ccccc2)C3CCC1 (stereo not drawn)	3.99% (inactive)
CN(Cc1ccccc1)CC(O)COc1ccc(CNCc2cccnc2)cc1 (stereo not drawn)	25.5% (inactive)
CCn1c(O)c(/C=C2\C=Nc3ccccc32)sc1=O	8.58% (inactive)
CC(NC(=O)OCc1ccccc1)C(=O)N1CC(O)CC1C(=O)O (stereo not drawn)	-5.77% (inactive)
CCOc1cc2oc(=O)c3c(c2cc1Cl)CCC3	-1.74% (inactive)
CC[C@H](CO)NCCN[C@H](CC)CO	-5.2% (inactive)
CC(C)Oc1ccc(C(CC(=O)O)c2ccc(F)cc2)cc1 (stereo not drawn)	-7.3% (inactive)
COc1ccc(-c2noc(-c3ccccc3-c3ccccc3)n2)cc1	2.09% (inactive)
N=C1C(c2ccccc2)=C(O)CN1CCCO	-1.52% (inactive)
Cc1oc2c(CN3CCCC3)c(O)ccc2c(=O)c1-c1ccc(Cl)cc1	2.93% (inactive)
COc1ccc(-c2[nH]ncc2CN(CCO)Cc2cccs2)c(F)c1	-3.67% (inactive)
COc1ccc(C(=O)C2CCCCC2=O)cc1 (stereo not drawn)	-11.5% (inactive)
N/C(=N\OC(=O)/C=C/c1ccccc1)c1ccc(Br)cc1	-5.01% (inactive)
CCC1CCc2c(sc(NC(=O)c3cccnc3)c2C(N)=O)C1 (stereo not drawn)	-5.46% (inactive)
CCN(CC)CCCNC(=O)C1c2ccccc2Oc2ccccc21	4.59% (inactive)
CCn1c(N2CCN(CC(=O)c3c(C)n(C)c4ccc(OC)cc34)CC2)nc2c1c(=O)[nH]c(=O)n2C	-1.17% (inactive)
COc1ccc(-c2coc3c(CN4CCOCC4)c(O)ccc3c2=O)cc1	7.99% (inactive)
OCCN1CCN(CCCN2c3ccccc3Sc3ccc(C(F)(F)F)cc32)CC1	65.2% (active)
CCOC(=O)c1cnc2ccc(C(=O)OC)cc2c1Nc1ccc2c(c1)OCCO2	0.862% (inactive)
CCN(CC)CCNc1ccc(CO)c2sc3ccccc3c(=O)c12	61.5% (active)
CN(C)CCOc1ccccc1Cc1ccccc1	1.84% (inactive)
Cc1c(NC(=O)c2cccs2)cccc1[N+](=O)[O-]	0.122% (inactive)
CC(=O)N(CCC(Cc1ccccc1)c1ccco1)Cc1ccco1 (stereo not drawn)	-17.2% (inactive)

Structure (SMILES)	inhibition
CC(=O)SC1CC2=CC(=O)CCC2(C)C2CCC3(C)C(CCC34CCC(=O)O4)C12 (stereo not drawn)	-15.3% (inactive)
COc1ccc(C2NC(=O)c3ccccc3O2)c(OC)c1OC (stereo not drawn)	-1.29% (inactive)
CC(C)COCC1CC2(CC(C)(c3csc(N)n3)OC2=O)C(=O)O1 (stereo not drawn)	-11.3% (inactive)
O=c1oc2c(CN3CCN(CCO)CC3)c(O)ccc2cc1-c1ccccn1	-38.1% (inactive)
COc1cc(COc2ccc3c(C)c(Cc4ccccc4)c(=O)oc3c2)cc(OC)c1OC	-0.647% (inactive)
OCCN1CCN(CCCN2c3ccccc3Sc3ccc(Cl)cc32)CC1	73.4% (active)
COc1cccc(-n2cc(CNCc3c(C(=O)N(C)C)nc4ccc(Cl)cn34)cn2)c1	-5.77% (inactive)
Clc1ccc(OCCCN2CCCCC2)c(Br)c1	5.3% (inactive)
Cc1oc2cc(O)cc(O)c2c(=O)c1-c1ccc2c(c1)OCCCO2	3.6% (inactive)
CC1(C)OC2OC(C(=O)N/N=C/c3ccccc3F)C3OC(C)(C)OC3C2O1 (stereo not drawn)	-8.91% (inactive)
O=C(CCC(=O)NCCO)NCCO	4.45% (inactive)
O=C(CN1C(=O)C2CCc3[nH]c4ccccc4c3C2C1=O)N1CCCC1 (stereo not drawn)	-14.6% (inactive)
CCN(Cc1cnn(C)c1)Cc1nc(C(c2ccccc2)c2ccccc2)no1	1.94% (inactive)
O=C1Cc2ccccc2C(c2ccccc2)N1 (stereo not drawn)	-8.11% (inactive)
CC(=O)N(CCC(Cc1ccccc1)c1ccc2c(c1)OCO2)Cc1ccc(Cl)cc1 (stereo not drawn)	16.3% (inactive)
CC(=O)C1=C(O)C(=O)N(Cc2cccnc2)C1c1ccc(C(C)C)cc1 (stereo not drawn)	0.222% (inactive)
CNCCCN1c2ccccc2CCc2ccccc21	-18.4% (inactive)
COc1ccc2c(c1)[N+](C)(C)C(C)(C)C=C2C	2.05% (inactive)
CN(C)CCOC(c1ccccc1)c1ccccc1 (tested in a mixture with another compound)	0.693% (inactive)
O=C(CCCCCCCC(=O)c1ccccc1)c1ccccc1	2.66% (inactive)
O=C(CSCc1ccccc1)NCCCN1CCOCC1	7.56% (inactive)
O=C1c2cccc3cccc(c23)C(=O)N1c1ccccn1	-4.1% (inactive)
CC1CCN(CCOCCOc2ccccc2Br)CC1	-6.71% (inactive)

Structure (SMILES)	inhibition
CC(=O)c1cn(C)c(=O)[nH]c1=O	-3.65% (inactive)
COC(=O)C1=CN(Cc2cccs2)C=C(C(=O)OC)C1c1cccc(Cl)c1	11.7% (inactive)
CN1C(=O)C(O)(CC(=O)/C=C/C=C/c2ccccc2)c2ccccc21 (stereo not drawn)	-13.6% (inactive)
CCC(=O)Oc1ccc(/C(CC)=C(\CC)c2ccc(OC(=O)CC)cc2)cc1	-4.46% (inactive)
CCc1cc(/C(Cc2ccccn2)=N\O)c(O)cc1O	-33.7% (inactive)
CC(=O)N1CC2(C)CN(C(C)=O)CC(C)(C1)C2	-4.54% (inactive)
OCCN(Cc1nc(-c2ccc3c(c2)OCO3)no1)Cc1cccs1	2.4% (inactive)
O=[N+]([O-])c1cc(/C=N/n2cnnc2)ccc1N1CCCC1	-0.23% (inactive)
CCc1nc2ccccc2c(NC(=O)CN2CC(C)CC(C)C2)c1C (stereo not drawn)	-5.82% (inactive)
COc1cccc(CN2C(=O)N(C(C)C)C(N(O)C(=O)NC(C)C)C2(C)C)c1OC (stereo not drawn)	2.14% (inactive)
NCCOc1ccccc1OCCN	2.09% (inactive)
COc1ccc(C2C3=C(CC(C)(C)CC3=O)N(C)C3=C2C(=O)CC(C)(C)C3)cc1	-13.9% (inactive)
CC(C)CCn1c(N2CCc3ccccc3C2)nc2c1c(=O)[nH]c(=O)n2C	-3.91% (inactive)
CC(C)c1ccc(NC(=O)CNS(=O)(=O)c2ccc(F)cc2)cc1	3.93% (inactive)
CSc1ccc2c(c1)N(CCC1CCCCN1C)c1ccccc1S2 (stereo not drawn)	61.6% (active)
COC(=O)c1cc(OC)c(OC)c(OC)c1[N+](=O)[O-]	-11.8% (inactive)
COC(=O)c1sccc1NC(=O)Nc1ccccc1F	-4.3% (inactive)
COc1cc(CC(=O)NCCc2ccc(S(N)(=O)=O)cc2)cc(OC)c1OC	-2.62% (inactive)
O=C(CS(=O)(=O)c1ccccc1)c1ccc2c(c1)OCCO2	-0.895% (inactive)
O=C(Nc1nc2ccccc2s1)c1ccc(F)cc1	4.49% (inactive)
Cc1cccc(-n2c(Cc3ccccc3)n[nH]c2=S)c1	-6.53% (inactive)
COC(=O)c1cc(-c2c(C)oc3cc(OC)ccc3c2=O)c(C)o1	2.67% (inactive)
O=C(c1ccc(O)cc1)c1ccc(O)cc1O	-19.8% (inactive)

Structure (SMILES)	inhibition
c1ccc(Nc2cccc3c(Nc4ccccc4)cccc23)cc1	51.9% (active)
COc1ccc2c(=O)c(-c3cnn(-c4ccccc4)c3)c(C)oc2c1	-8.23% (inactive)
Cc1nc(N[C@@H](Cc2c[nH]c3ccccc23)C(=O)O)c2oc3ccccc3c2n1	-19.8% (inactive)
Cc1cnc(C(=O)N2CCCC(C(=O)c3ccc(Cl)cc3C)C2)cn1 (stereo not drawn)	3.18% (inactive)
Cc1ccc2c(c1)C(O)(CC(=O)/C=C/C=C/c1ccccc1)C(=O)N2 (stereo not drawn)	-10.7% (inactive)
CN(C)C(=O)CCCCCCCCC(=O)N(C)C	-13.3% (inactive)
CN1CCN(CCCN2c3ccccc3Sc3ccc(C(F)(F)F)cc32)CC1	67.4% (active)
O=C(CCCn1c(=O)oc2ccccc21)N1CCN(c2ccc(F)cc2)CC1	-3.01% (inactive)
COc1cc(CO)ccc1OCc1nnnn1-c1ccc(C)cc1	5.41% (inactive)
O=C(COc1ccccc1)Nc1ccc2c(c1)C(=O)N(CC1CCCO1)C2=O (stereo not drawn)	-9.17% (inactive)
CCOC(=O)c1ccc2[nH]c(C)c(CCC(C)=O)c(=O)c2c1	0.469% (inactive)
CCOC(=O)c1c(O)c2c([nH]c1=O)CCCC2	2.81% (inactive)
CCOc1ccc(NC2OC(C)C(O)C(O)C2O)c([N+](=O)[O-])c1 (stereo not drawn)	-2.79% (inactive)
CCN(Cc1ccncc1)Cc1nc(Cc2ccccc2Cl)no1	-13.8% (inactive)
CCC(=O)Oc1ccc(C(=O)Nc2ccc([N+](=O)[O-])cc2)cc1	3.79% (inactive)
COCCNC(=O)CSc1ccc(Cl)cc1	-17.2% (inactive)
CC(=O)OCC#CCSc1nc2ccccc2n1C	-0.59% (inactive)
O=C(NCCc1ccccc1)C1CCN(C2CCN(Cc3ccco3)CC2)CC1	-15.9% (inactive)
COc1ccc(-c2nc(C)c(C(C)=O)n2O)cc1OC	-4.44% (inactive)
CCOC(=O)c1oc2cc(O)cc(C)c2c(=O)c1-c1cscn1	5.2% (inactive)
COc1ccc(CNCCC(c2ccc(F)cc2)c2ccc(OC(C)C)cc2)cc1OC (stereo not drawn)	57.6% (active)
CC(CN1c2ccccc2Sc2ccccc21)N(C)C (stereo not drawn)	7.73% (inactive)
Cc1cccc(Nc2ccccc2C(=O)O)c1C	-13.3% (inactive)

Structure (SMILES)	inhibition
CN(C)CCCN1c2ccccc2Sc2ccc(Cl)cc21	68.5% (active)
COc1ccc(Br)cc1C(=O)Nc1ccc(C(=O)O)cc1	-5.54% (inactive)
OC(CCCN1CCCCC1)(c1ccccc1)c1ccccc1	10.1% (inactive)
OCCN(CCO)c1ccc2ccccc2c1	-0.71% (inactive)
CCCCOc1cc(C(=O)NCCN(CC)CC)c2ccccc2n1	8.91% (inactive) and -1.38% (inactive)
Cc1ccc2nc(NC3=NC(CC(=O)O)C(=O)N3)nc(C)c2c1 (stereo not drawn)	7.8% (inactive)
COc1c2ccoc2nc2c(OC)cccc12	10.6% (inactive)
CCN(CC)c1ccc(C2=NNC(=O)CC2C)cc1[N+](=O)[O-] (stereo not drawn)	-0.17% (inactive)
Nc1ccc2nc(Cc3ccccc3)[nH]c2c1	33.4% (inactive)
Nc1ccc2[nH]ncc2c1	59.5% (active)
COc1ccc(C2CC(c3ccc([N+](=O)[O-])cc3)=NN2C(=O)c2ccccc2)cc1OC (stereo not drawn)	-4.95% (inactive)
CSc1cccc(NC(=O)/C=C/c2ccccc2)c1	5.27% (inactive)
Clc1ccc(CCNc2ncnc3nc[nH]c23)cc1	1.95% (inactive)
Cc1ncc(C(=O)O)c(C(=O)O)c1N	-18.8% (inactive)
Cc1ccc2c(c1)C(O)(C1COC(C)(C)CC1=O)C(=O)N2C (stereo not drawn)	-1% (inactive)
COc1ccc(S(=O)(=O)N2CCN(C(=O)COc3ccc4c(C)cc(=O)oc4c3)CC2)cc1	-4% (inactive)
CC1(C)CC(=O)C(C(=O)CCCCC(=O)C2C(=O)CC(C)(C)CC2=O)C(=O)C1	-11.5% (inactive)
CC(C)CC1c2[nH]c3ccccc3c2CCN1C(=O)CCC(=O)N(C)C (stereo not drawn)	-3.31% (inactive)
Cc1ccc2nc(C)c3c(c2c1)OC(C(C)(Cl)Br)C3 (stereo not drawn)	3.5% (inactive)
Cc1ccc(C2CC(=O)C(C=NCCN3CCN(CC(=O)Nc4cc(C)cc(C)c4)CC3)=C(O)C2)cc1 (stereo not drawn)	-3.07% (inactive)
COc1cc(C2NCCc3c2[nH]c2ccccc32)ccc1OC(C)C (stereo not drawn)	1.55% (inactive)

Reference: PubChem BioAssay AID651660 (Broad Institute, 2012)
